Values without a mark were called inactive. Records with an inconclusive call do not appear. Active and inactive are the calls of the source. The call rests on the fitted dose curve; in most records, active means well fitted curve in the direction sought with a large enough effect; inconclusive means small, poorly fitted or top-dose-only effect, or another doubt; inactive means no such curve, though single readings can be large; an effect the other way counts as inactive or inconclusive.
Assays:
[1] = NCATS anti-infectives library activity on HEK293 viability as a counter-qHTS vs the C. elegans viability qHTS (AID 1745854); further: potency means the concentration at half of the fitted maximal effect
Summary of the method: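 CellTiter-Glo luminescence, read on a CCD imager, scored viability of HEK293 cells after 24 hr compound exposure at 37C. Library tested in several concentrations, 1:5 steps, up to 41.7 uM; digitonin served as control.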

[2] = biological target: Glutathione peroxidase 1 (Homo sapiens) (UniProt P07203); assay: Primary qHTS Assay for Inhibitors of Recombinant Selenoprotein Glutathione Peroxidase 1 (GPX1) (AID 1845191); further: nearly all actives have a fitted effect of over 65% in size; on activity, negative = inhibition: on the % scale 0 is the no-effect control and ±100 the full control effect
Sequence of Glutathione peroxidase 1 (Homo sapiens) (P07203 whole entry, looked up): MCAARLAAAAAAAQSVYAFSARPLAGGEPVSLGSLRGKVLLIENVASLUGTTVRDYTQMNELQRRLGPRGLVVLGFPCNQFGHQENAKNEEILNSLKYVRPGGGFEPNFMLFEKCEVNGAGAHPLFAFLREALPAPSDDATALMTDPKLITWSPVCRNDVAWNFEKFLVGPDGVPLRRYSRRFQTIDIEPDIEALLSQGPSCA
Summary of the method: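 NADPH consumption tracked by fluorescence at 340/450 nm between t=0 and t=15 min, room temperature. Final mix: 10 nM GPX1, 100 nM glutathione reductase, 1 mM GSH, 0.5 mM NADPH, 0.5 mM cumene hydroperoxide, 0.01% BSA; 30 min compound–enzyme preincubation.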

[3] = biological target: Phospholipid hydroperoxide glutathione peroxidase GPX4 (Homo sapiens) (UniProt P36969); assay: Primary qHTS Assay for Inhibitors of Recombinant Selenoprotein Glutathione Peroxidase 4 (GPX4) (AID 1845192); further: nearly all actives have a fitted effect of over 65% in size; on activity change, negative = inhibition: series mostly up to about 50 µM; on the % scale 0 is the no-effect control and ±100 the full control effect
Sequence of Phospholipid hydroperoxide glutathione peroxidase GPX4 (Homo sapiens) (P36969 whole entry, looked up): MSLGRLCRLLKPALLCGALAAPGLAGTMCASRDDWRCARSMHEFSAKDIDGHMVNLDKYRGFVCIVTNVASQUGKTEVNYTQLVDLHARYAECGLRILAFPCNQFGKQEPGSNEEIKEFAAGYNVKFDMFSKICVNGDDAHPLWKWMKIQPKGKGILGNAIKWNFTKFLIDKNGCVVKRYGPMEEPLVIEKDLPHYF
Summary of the method: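 NADPH consumption followed by fluorescence at 340/450 nm, t=0 and after 15 min at room temperature. Reaction started with cumene hydroperoxide (0.5 mM final) after 30 min compound–GPX4 preincubation; final 200 nM GPX4, 100 nM GR, 1 mM GSH, 0.5 mM NADPH.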

[4] = biological target: Luciferin 4-monooxygenase (Photinus pyralis) (UniProt P08659); assay: Primary firefly luciferase (FLuc) qHTS assay for identification of artifact compounds. (AID 1845220); further: nearly all actives have a fitted effect of over 60% in size;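 on activity change, negative = inhibition: series mostly up to about 54 µM; plate controls were DMSO vehicle for no effect and no enzyme for full effect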
Summary of the method: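 FLuc 10 nM; luciferin 10 uM; ATP 10 uM; Tris-acetate pH 7.6, Mg-acetate 10 mM; 15 min RT preincubation; 5 min reaction; luminescence.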

[5] = system: Nanoluciferase (engineered Oplophorus gracilirostris luciferase); assay: Primary Nanoluciferase (NLuc) qHTS assay for identification of artifact compounds. (AID 1845222);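 further: NLuc secreted into diluted conditioned medium of S16 cells; series mostly up to about 54 µM; 0% = DMSO and -100% = no enzyme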
Summary of the method: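 NLuc from S16 cell medium (1:55) plus test compounds, 15 min, room temperature. Luminescence after Nano-Glo (1:100) addition, 5 min.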

[6] = Primary redox qHTS assay for identification of artifact compounds. (AID 1845223)
Summary of the method: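 Redox-cycling detection via DTT (250 uM final) oxidation coupled to Amplex Red (25 uM)/HRP (250 mU/mL) in HBSS. 15 min preincubation plus 30 min after DTT, room temperature. Ex/Em 525/598 nm; 4-parameter Hill fit against DMSO and 10 uM DA3003.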

[7] = Quantitative High-Throughput drug screen in 47 multiple myeloma cell lines against the NCATS MIPE library collection: FR4_PLB cell viability assay (AID 1918924; further: nearly all actives have a fitted effect of over 35% in size; further: potency means the concentration at half of the fitted maximal effect)
Summary of the method: (§1)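 Approved and investigational drugs from MIPE 4.0 were added by pin tool to 500 cells per well. After 48 hours at 37C, ATP-based CellTiter-Glo luminescence indicated remaining viability.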

[8] = Quantitative High-Throughput drug screen in 47 multiple myeloma cell lines against the NCATS MIPE library collection: Delta47_JCRB cell viability assay (AID 1918925; further: nearly all actives have a fitted effect of over 45% in size; further: potency means the concentration at half of the fitted maximal effect)
Summary of the method: (§2)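 Luminescent ATP measurement with CellTiter-Glo gives viability, scaled between DMSO-only wells (100%) and media-only wells (0%). Cells, 500 per well, faced library compounds for 48 hours at 37C.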

[9] = Quantitative High-Throughput drug screen in 47 multiple myeloma cell lines against the NCATS MIPE library collection: EJM_DSMZ cell viability assay (AID 1918926; further: potency means the concentration at half of the fitted maximal effect; nearly all actives have a fitted effect of over 30% in size)
Summary of the method: as §2

[10] = Quantitative High-Throughput drug screen in 47 multiple myeloma cell lines against the NCATS MIPE library collection: AMO1_DSMZ cell viability assay (AID 1918927; further: nearly all actives have a fitted effect of over 30% in size; further: potency means the concentration at half of the fitted maximal effect)
Summary of the method: as §2

[11] = Quantitative High-Throughput drug screen in 47 multiple myeloma cell lines against the NCATS MIPE library collection: ARP1_JJKsccF8 cell viability assay (AID 1918928; further: nearly all actives have a fitted effect of over 40% in size; further: potency means the concentration at half of the fitted maximal effect)
Summary of the method: (§3)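 Cell viability inhibition in this qHTS is measured via ATP content (CellTiter-Glo) after 48 h drug exposure at 37 °C. Wells hold 500 cells; DMSO-treated wells define 100% and medium-only wells 0%.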

[12] = Quantitative High-Throughput drug screen in 47 multiple myeloma cell lines against the NCATS MIPE library collection: ARD_JJKsccE7 cell viability assay (AID 1918929; further: potency means the concentration at half of the fitted maximal effect)
Summary of the method: as §2

[13] = Quantitative High-Throughput drug screen in 47 multiple myeloma cell lines against the NCATS MIPE library collection: Karpas620_DSMZ cell viability assay (AID 1918959); further: potency means the concentration at half of the fitted maximal effect; nearly all actives have a fitted effect of over 30% in size
Summary of the method: as §1

[14] = Quantitative High-Throughput drug screen in 47 multiple myeloma cell lines against the NCATS MIPE library collection: KMM1_JCRB cell viability assay (AID 1918960); further: nearly all actives have a fitted effect of over 30% in size; further: potency means the concentration at half of the fitted maximal effect
Summary of the method: as §3

[15] = Primary fluorescence-based thiol-reactive (MSTI) qHTS assay for identification of artifact compounds. (AID 1845221);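 further: series mostly up to about 54 µM; thiol-reactive compounds lower the probe fluorescence signal; nearly all actives have a fitted effect of over 65% in size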
Summary of the method: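 Reactivity toward the thiol probe MSTI (4 uM) is scored by fluorescence at Ex/Em 525/598 nm after 1 h at room temperature. Acetyl-MSTI and MSTI define the activity scale.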

Structure (SMILES) | Potency [1] | Potency [2] | Potency [3] | Potency [4] | Potency [5] | Potency [6] | Potency [7] | Potency [8] | Potency [9] | Potency [10] | Potency [11] | Potency [12] | Potency [13] | Potency [14] | activity change, negative = inhibition [4] | activity change, negative = thiol reactive [15] | activity, negative = inhibition [5] | redox activity (% of DA3003) [6] | Potency [15]
COc1cccc2c(NCc3ccccc3)nc(-n3c(N)nc4ccccc43)nc12 | 7.08 µM (active) | inactive | inactive | inactive | inactive | inactive | 6.62 µM (active) | 2960 nM (active) | 6.62 µM (active) | 1050 nM (active) | 7.43 µM (active) | 4.69 µM (active) | 1.48 µM (active) | 1.66 µM (active) | – | – | – | – | –
CC(=O)c1c(C)c2cnc(Nc3ccc(N4CCNCC4)cn3)nc2n(C2CCCC2)c1=O | – | inactive | inactive | – | – | – | 18.7 µM (active) | 23500 nM (active) | 18.7 µM (active) | 16600 nM (active) | 14.8 µM (active) | 14.8 µM (active) | 26.4 µM (active) | 20.9 µM (active) | 1.06% [at 6.45 µM] | 7.61% [at 6.41 µM] | 0% [at 6.45 µM] | -5.59% [at 6.41 µM] | –
O=C(Cc1ccc(-c2ccc(OCCN3CCOCC3)cc2)cn1)NCc1ccccc1 | – | inactive | inactive | inactive | inactive | inactive | 0.0093 µM (active) | 26.4 nM (active) | 0.0662 µM (active) | 13.2 nM (active) | 0.0166 µM (active) | – | 0.0042 µM (active) | 0.0118 µM (active) | – | – | – | – | inactive
O=C(Nc1nc2cccc(-c3ccc(CN4CCS(=O)(=O)CC4)cc3)n2n1)C1CC1 | – | inactive | inactive | inactive | inactive | inactive | 9.35 µM (active) | – | 18.7 µM (active) | – | 20.9 µM (active) | – | – | 8.33 µM (active) | – | – | – | – | inactive
Nc1ccccc1NC(=O)c1ccc(CNC(=O)OCc2cccnc2)cc1 | inactive | inactive | inactive | inactive | inactive | inactive | – | 372 nM (active) | 3.72 µM (active) | 833 nM (active) | 1.32 µM (active) | – | 2.64 µM (active) | 0.418 µM (active) | – | – | – | – | –
CC(C)(C)OC(=O)Nc1ccc(-c2cc(C(=O)NCCCCCCC(=O)NO)no2)cc1 | inactive | inactive | inactive | – | – | – | 1.32 µM (active) | 833 nM (active) | 3.72 µM (active) | 590 nM (active) | 0.743 µM (active) | 0.935 µM (active) | – | – | – | – | – | – | –
COc1cc2c(cc1-c1c(C)noc1C)ncc1[nH]c(=O)n([C@H](C)c3ccccn3)c12 | inactive | inactive | inactive | inactive | – | inactive | 0.833 µM (active) | 418 nM (active) | 10.5 µM (active) | 332 nM (active) | 0.332 µM (active) | 0.296 µM (active) | 5.9 µM (active) | 5.9 µM (active) | – | – | – | – | inactive
Cc1ccc2nc(NC(=O)CSc3nc4c(c(=O)n3-c3ccccc3)SCC4)sc2c1 | – | inactive | inactive | inactive | inactive | inactive | 5.9 µM (active) | 18700 nM (active) | 6.62 µM (active) | 9350 nM (active) | – | – | – | – | – | – | – | – | inactive
CN(C)Cc1c(C(=O)NCCOc2ccc(C(=O)NO)cc2)oc2ccccc12 | inactive | inactive | inactive | inactive | inactive | inactive | 0.526 µM (active) | 1050 nM (active) | 1.87 µM (active) | 526 nM (active) | 0.526 µM (active) | 0.59 µM (active) | 0.743 µM (active) | 0.469 µM (active) | – | – | – | – | –
NC(=O)Nc1cc(-c2cccc(F)c2)sc1C(=O)N[C@H]1CCCNC1 | – | inactive | inactive | inactive | inactive | inactive | 0.0833 µM (active) | 105 nM (active) | 0.296 µM (active) | – | 3.72 µM (active) | 0.526 µM (active) | 3.72 µM (active) | 0.187 µM (active) | – | – | – | – | inactive
Cc1cn(-c2cc(NC(=O)c3ccc(C)c(Nc4nccc(-c5cccnc5)n4)c3)cc(C(F)(F)F)c2)cn1 | – | inactive | inactive | inactive | inactive | inactive | 20.9 µM (active) | inactive | – | – | – | – | – | 0.264 µM (active) | – | – | – | – | inactive
CCN(CC)CCNC(=O)c1ccc2nc(-c3ccccc3)c(-c3ccc(CN4CCC(n5c(=O)[nH]c6ccccc65)CC4)cc3)nc2c1 | – | inactive | inactive | inactive | inactive | inactive | 14.8 µM (active) | 662 nM (active) | – | 1050 nM (active) | – | 2.64 µM (active) | 0.935 µM (active) | 1.66 µM (active) | – | – | – | – | inactive
Clc1cccc(-c2nnnn2Cc2cccnc2)c1Cl | – | inactive | inactive | inactive | inactive | inactive | inactive | – | – | inactive | inactive | – | – | inactive | – | – | – | – | inactive
Cc1cn2c(-c3cn[nH]c3)cnc2c(Nc2ccc(C(=O)N3CCNCC3)cc2F)n1 | – | inactive | inactive | inactive | inactive | inactive | 16.6 µM (active) | 7430 nM (active) | 18.7 µM (active) | inactive | 23.5 µM (active) | 5.9 µM (active) | – | – | – | – | – | – | inactive
